From PubChem BioAssay (NCATS)
Inconclusive results are not listed. A call without a number means that no potency is given here. Active and inactive are the calls of the source. Calls come from the whole dose curve; as a rule, active = well fitted inhibition curve with a large enough effect; inconclusive = small, poorly fitted or top-dose-only effect; inactive = no such curve, though single readings can be large or run the other way. Where a SMILES comes first, the peptide text is derived from it. The star is where a group is joined. βNA = c1ccc2cc(N*)ccc2c1; Cbz = O=C(OCc1ccccc1)*; CH2F = FC*

Assay: P-glycoprotein substrates identified in KB-3-1 adenocarcinoma cell line, qHTS therapeutic library screen (AID 1346986); note: nearly all actives have a fitted effect of over 60% in size
Settings: KB-3-1 parental cells viability, CellTiter-Glo, 72 h; series mostly up to 44.5 µM
Procedure, shortened: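 Using luminescence to quantify ATP, parental and P-gp-overexpressing KB cells were compared after 72 h compound titration. KB-8-5-11 was also run with the P-gp inhibitor tariquidar.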

Which Potency does the source give for CC(=O)OC1CC(=O)C2(C)C3CC4=C(OC(C)CC4=O)OC3(C)CCC2C1(C)C (centres undefined) here?
The Potency was “inactive”.

For CC(C)CC(NC(=O)OCc1ccccc1)C(=O)NC(CC(C)C)C(=O)NC(CCC(=O)O)C(=O)Nc1ccc2ccccc2c1 (stereo not drawn) (Cbz-Leu-Leu-Glu-βNA; configuration not given here), which Potency is on record?
Its Potency is “inactive”.

For FC(F)(F)Oc1ccc(-c2ccc3nnc(C(F)(F)F)n3c2)cc1, which Potency is on record?
Its Potency is “inactive”.

For COc1cccc(OC)c1-c1nc(C(=O)N[C@@H](CC(C)C)C(=O)O)cn1-c1ccnc2cc(Cl)ccc12, which Potency is on record?
The Potency was “inactive”.

Which Potency does the source give for C=C1C2(C)CC3C4(C)C=CC(=O)OC(C)(C)C4CCC3(C)C1(C(=O)OC)C(=O)C(C)(O)C2=O (centres undefined) here?
Its Potency is “inactive”.

For COC(=O)CC[C@H](NC(=O)[C@H](CC(C)C)NC(=O)OCc1ccccc1)C(=O)N[C@@H](Cc1cnc[nH]1)C(=O)N[C@@H](CC(=O)OC)C(=O)CF (Cbz-LE(OMe)HD(OMe)-CH2F), which outcome is on record?
The outcome was “inactive [at 9.29 µM]”.

With C=C(CC/C=C(\C)C(=O)O)C1(O)CC=C(C)CC1 (centres undefined) as the compound, how does the Potency read?
Its Potency is “inactive”.

With COC(=O)C1=CO[C@@H](O[C@@H]2O[C@H](CO[C@@H]3O[C@H](CO)[C@@H](O)[C@H](O)[C@H]3O)[C@@H](O)[C@H](O)[C@H]2O)[C@@H]2C(CO)=CC[C@H]12 as the compound, how does the Potency read?
Its Potency is “inactive”.

Which outcome does the source give for C[C@@H]1O[C@@H](O[C@H]2[C@H](O)[C@@H](O)[C@H](OC[C@H]3O[C@@H](OC(=O)[C@]45CCC(C)(C)C[C@H]4C4=CCC6[C@@]7(C)C[C@@H](O)[C@H](O)[C@@](C)(CO)C7[C@H](O)C[C@@]6(C)[C@]4(C)CC5)[C@H](O)[C@@H](O)[C@@H]3O)O[C@@H]2CO)[C@H](O)[C@H](O)[C@H]1O (some centres undefined) here?
The outcome was “inactive [at 9.29 µM]”.

For NC1(c2ccc(NC(=O)c3ccnc(-c4cc(C(=O)O)ccn4)c3)cc2)CC1, which Potency is on record?
Its Potency is “inactive”.

Which Potency does the source give for C/C(=C\C(=O)C[C@@]12C(=O)O[C@]3(C)CC[C@H]1C[C@H]23)C(N)=O here?
Its Potency is “inactive”.

Which Potency does the source give for COc1ccc(O[C@@H]2O[C@H](CO)[C@@H](O)[C@H](O)[C@H]2O)cc1OC here?
Its Potency is “inactive”.

Which Potency does the source give for CC(C)C1NC(=O)C2CCCN2C1=O (centres undefined) here?
Its Potency is “inactive”.

Which Potency does the source give for COc1cccc(OC)c1-c1ccc(C[C@H](NC(=O)c2c(Cl)cccc2Cl)C(=O)O)cc1 here?
The Potency was “inactive”.

For C=CC(C)(O)CC/C=C(\C)C(=O)O[C@@H]1[C@@H](O)[C@H](OC(C)(C=C)CC/C=C(\C)C(=O)O[C@@H]2O[C@H](CO)[C@@H](O)[C@H](O)[C@H]2O)O[C@H](CO)[C@H]1OC(=O)/C(C)=C/CCC(C)(O)C=C (some centres undefined), which outcome is on record?
The outcome was “inactive [at 9.29 µM]”.

Which Potency does the source give for C=C(CCO[C@@H]1O[C@H](CO)[C@@H](O)[C@H](O)[C@H]1O)C(=O)O here?
Its Potency is “inactive”.

With CC(=O)OC1C(CO)OC(O[C@H]2[C@H](OC(=O)[C@]34CCC(C)(C)C[C@H]3C3=CCC5[C@@]6(C)CC[C@H](O[C@@H]7O[C@H](C(=O)O)[C@@H](O)[C@H](O[C@@H]8OC[C@@H](O)[C@H](O)[C@H]8O)[C@H]7O[C@@H]7O[C@H](CO)[C@H](O)[C@H](O)[C@H]7O)[C@@](C)(C=O)C6CC[C@@]5(C)[C@]3(C)C[C@H]4O)O[C@H](C)[C@H](OC3OC(C)C(OC4OCC(O)C(O)C4O)C(O)C3O)[C@@H]2O)C(O)C1O (some centres undefined) as the compound, how does the outcome read?
The outcome was “inactive [at 9.29 µM]”.

For CC1(C)[C@@H]2CC=C(CO[C@@H]3O[C@H](CO[C@@H]4OC[C@H](O)[C@H](O)[C@H]4O)[C@@H](O)[C@H](O)[C@H]3O)[C@H]1C2, which Potency is on record?
Its Potency is “inactive”.

With C[C@@H]1[C@H](O)[C@@H]2OC(=O)C3=C2[C@H](CCC3)[C@@]12C[C@@H](c1ccoc1)OC2=O as the compound, how does the Potency read?
The Potency was “inactive”.

With COC(=O)C1=CO[C@@H](O[C@@H]2O[C@H](CO)[C@@H](O)[C@H](O)[C@H]2O)[C@@H]2[C@@H](C)[C@@H](OC(=O)/C=C/c3ccccc3)[C@@H](O)[C@H]12 as the compound, how does the Potency read?
Its Potency is “inactive”.

With COc1cc(O)cc2c1C(=O)OC(C)CCCCCCC2 (centres undefined) as the compound, how does the Potency read?
The Potency was “inactive”.

For CC(=O)OC1CC2(C)C(CCC(C)C23Cc2c(O)cc4c(c2O3)CNC4=O)C(C)(C)C1O (centres undefined), which Potency is on record?
Its Potency is “inactive”.

For C=C[C@H]1[C@H](O[C@@H]2O[C@H](CO)[C@@H](O)[C@H](O)[C@H]2O)OC=C(C(=O)OC)[C@H]1CC=O, which Potency is on record?
The Potency was “inactive”.

Which Potency does the source give for C[C@]12CC/C(=N\OCC(=O)O)C=C1CC[C@@H]1[C@@H]2[C@@H](O)C[C@@]2(C)[C@H]1CC[C@]2(O)C(=O)CO here?
The Potency was “inactive”.

Which Potency does the source give for CCC12CCCN3CCc4c(n(c5ccccc45)C(O)C1)C32 (centres undefined) here?
Its Potency is “inactive”.

With C=C1CC[C@H]2[C@@](C)(CCC(OC3OC(CO)C(O)C(O)C3O)[C@@]2(C)CO)C1C(=O)CC1=CCOC1=O (some centres undefined) as the compound, how does the Potency read?
The Potency was “inactive”.

With NC[C@@H]1O[C@@H](O[C@@H]2[C@@H](O[C@@H]3O[C@H](CO)[C@@H](O)[C@H]3O)[C@H](O)[C@@H](N)C[C@H]2N)[C@@H](N)[C@H](O)[C@H]1O as the compound, how does the outcome read?
The outcome was “inactive [at 9.29 µM]”.

For COC(=O)C1=COC(O[C@@H]2O[C@H](CO)[C@@H](O)[C@H](O)[C@H]2O)[C@@H]2[C@@](C)(O)[C@@H](OC(=O)/C=C/c3ccccc3)C[C@]12O (some centres undefined), which Potency is on record?
The Potency was “inactive”.

For C/C=C1/[C@H](O[C@@H]2O[C@H](CO)[C@@H](O)[C@H](O)[C@H]2O)OC=C(C(=O)OC)[C@H]1CC(=O)OCCc1ccc(OC(=O)C[C@@H]2C(C(=O)OC)=CO[C@@H](O[C@@H]3O[C@H](CO)[C@@H](O)[C@H](O)[C@H]3O)/C2=C/C)cc1, which outcome is on record?
Its outcome is “inactive [at 9.29 µM]”.

For CCC/C=C/C=C/C1CC(O)C(O)C(=O)C1CO (centres undefined), which Potency is on record?
The Potency was “inactive”.

For COCCCc1sc(-c2ccccc2)nc1C(=O)Nc1ccccc1-c1nc2cc(CN3CCCC3)cnc2s1, which Potency is on record?
Its Potency is “inactive”.

Which Potency does the source give for COc1cc2nc(=NC(=O)c3cccnc3)n3c(c2cc1OC)NCC3 here?
Its Potency is “inactive”.

For C#CCCCn1cc(-c2cccc3c2N[C@@H](C)CC(=O)N3)cn1, which Potency is on record?
The Potency was “inactive”.

Which Potency does the source give for CC(C)=CCC/C(C)=C/CO[C@@H]1O[C@H](CO[C@@H]2O[C@@H](CO)[C@H](O)[C@H]2O)[C@@H](O)[C@H](O)[C@H]1O here?
The Potency was “inactive”.

For C=C1C(OC(C)=O)CCC2(C)CC3(O)OC(=O)C(C)=C3CC12 (centres undefined), which Potency is on record?
Its Potency is “inactive”.

For CC(=O)c1ccc(O[C@@H]2OC[C@@H](O)[C@H](O)[C@H]2O[C@]2(CO)O[C@H](CO)[C@@H](O)[C@@H]2O)c(O)c1, which Potency is on record?
The Potency was “inactive”.

With CCN1CCN(C(=O)N[C@@H](C(=O)N[C@@H]2C(=O)N3[C@@H]2SC(C)(C)[C@@H]3C(=O)O)c2ccccc2)C(=O)C1=O as the compound, how does the Potency read?
Its Potency is “inactive”.

Which Potency does the source give for Cc1cn(C[C@H](N)C(=O)O)c(=O)n(Cc2ccsc2C(=O)O)c1=O here?
Its Potency is “inactive”.

For C=C1[C@H]2CCC3[C@]4(C)CCC[C@@](C)(C(=O)O)C4CC[C@]3(C2)[C@H]1OC(C)=O (some centres undefined), which Potency is on record?
Its Potency is “inactive”.
